Bioassay records from PubChem.
TEAD-YAP block = TEAD-YAP interaction inhibition; HEK-TIYL cells, TEAD-Gal4/YAP UAS-luciferase luminescence; inhibition, % at 9.12 µM; 640,000 compounds, 1.4% hits; AID 1259422; in the data active = inhibition above about 32%;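 note: 0% = median of test compound wells and 100% = reference inhibitor wells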
GPR151 ag = activates the human receptor GPR151; PathHunter beta-arrestin GPR151 cells, luminescence; AID 1508602; 650,000 compounds, 1% hits; Q8TDV0; activation, % at 11.2 µM; in the data active = activation above about 4.9%;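 note: 0% = median of compound wells and 100% = cells with positive control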
Target sequence (Q8TDV0 whole entry, looked up): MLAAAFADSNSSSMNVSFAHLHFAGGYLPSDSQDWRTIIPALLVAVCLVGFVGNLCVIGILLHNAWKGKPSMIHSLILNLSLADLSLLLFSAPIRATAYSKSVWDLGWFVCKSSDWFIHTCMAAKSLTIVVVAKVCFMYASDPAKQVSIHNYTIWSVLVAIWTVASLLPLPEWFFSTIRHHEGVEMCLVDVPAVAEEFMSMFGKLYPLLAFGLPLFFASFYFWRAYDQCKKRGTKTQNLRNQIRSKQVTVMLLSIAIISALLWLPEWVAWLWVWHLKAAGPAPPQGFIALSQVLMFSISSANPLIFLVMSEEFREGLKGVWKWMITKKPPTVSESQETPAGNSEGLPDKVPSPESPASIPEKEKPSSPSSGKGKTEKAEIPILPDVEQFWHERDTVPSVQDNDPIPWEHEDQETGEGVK
MITF inh = blocks human microphthalmia-associated transcription factor; 650,000 compounds, 0.91% hits; inhibition, % at 2.6 µM; AlphaScreen MITF homodimerization, bead proximity signal; O75030; in the data active = inhibition above about 50%;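 note: 0% = vehicle wells with protein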
FBW7 act = activators of human E3 ligase FBW7; normalized activity (activation), % at 26.1 µM; AlphaScreen FBW7–phospho-cyclin E peptide binding, activator screen; Q969H0; AID 1259310; 650,000 compounds, 0.13% hits; in the data active = normalized activity above about 1.9%;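 note: purified mutant Fbw7 with reduced substrate affinity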
GPR151 confirm = confirmation of human GPR151 activators. shares compounds with GPR151 ag. GPR151 PathHunter beta-arrestin cells, luminescence, 90 min; % of EA-reagent control over plate median. activation, % at 11.2 µM. 6,700 tested, under 10 active. AID 1508609;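 active = mean percent activation across replicates above the confirmation screen cutoff of 4.91%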
GPR119 ag = GPR119 activation, counter-screen for GPR151 activators; activation, % at 11.2 µM; 6,700 compounds, 0.3% hits; shares compounds with GPR151 ag; GPR119 PathHunter beta-arrestin cells, luminescence, 90 min; 0 = compound-well median, 100 = enzyme-acceptor control; AID 1508611;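 active = mean percent activation in the counterscreen above 29.09%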;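 note: counterscreen on off-target GPR119 to flag nonselective hits from the GPR151 activator screen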
Numbers without * were called inactive; . = not tested or not shown; ! = a repeat was not active. Only some compounds are listed: those with a hit (about 3.5% of all), similar ones and a draw of the others.

SMILES | TEAD-YAP block | GPR151 ag | MITF inh | FBW7 act | GPR151 confirm | GPR119 ag
CCOC(=O)c1c(N)n(CCCOC(C)=O)c2nc3ccccc3nc12 | -1.1 | 2.1 | -5.2 | 0.0 | . | .
COc1ccc2[nH]c3c(c2c1)CCN=C3C | . | 5.6* | -8.2 | -0.3 | -0.2 | 6.1
C=CCN1C[C@H](C)N([C@H](c2ccc(C(=O)N(CC)CC)cc2)c2cccc(OC)c2)C[C@H]1C | . | 5.2* | 2.0 | 0.0 | -0.3 | -3.6
Cc1cccc(C2N(c3ccccn3)C(=O)C3CCCN32)c1 (stereo not drawn) | 11.2 | -0.1 | 9.7 | 0.4 | . | .
COc1ccc(CN2CCN(C)CC2)c(O)c1 | 6.8 | -1.5 | 8.3 | 0.6 | . | .
Nc1nonc1-c1n[nH]c(-c2nonc2N)n1 | 7.2 | -1.2 | 4.9 | 0.0 | . | .
COc1cccc(CN2CCN(Cc3ccccc3)CC2)c1O | -8.6 | -1.2 | -1.9 | -0.1 | . | .
C[C@]12CC[C@H](O)C[C@H]1CC[C@@H]1[C@@H]2C[C@@H](O)[C@]2(C)[C@@H](C3=CC(=O)OC3)CC[C@]12O | 98.1* | 5.7*! | -9.4 | -0.3 | -0.1 | 108.8*
CCOc1ccccc1NC(=O)N1CCC2(CC1)OCCO2 | 7.7 | 12.7* | 10.7 | 0.0 | -0.5 | -2.1
COc1ccc(Cc2nccc3cc(OC)c(OC)cc23)cc1OC | 3.8 | 5.8*! | 6.2 | 0.1 | 1.6 | 12.7
Oc1ccc(CN2CCN(c3ccccc3)CC2)cc1 | -0.2 | 0.3 | 16.8 | 0.1 | . | .
CCOc1ccc(C2SCC(=O)Nc3c2c(=O)[nH]n3C(CC)CC)cc1 (stereo not drawn) | 0.2 | 7.1* | 7.6 | 0.2 | -0.3 | -15.0
COc1cccc(CCNCc2ccccc2[N+](=O)[O-])c1 | -11.9 | 0.0 | 41.0 | 0.5 | . | .
Cc1[nH]c2c(Cl)c(Cl)ccc2c1CCN | 24.5 | 0.9 | 3.0 | -0.1 | . | .
CCOc1ccc(C=C2C(=O)NC(=S)NC2=O)cc1OCC | 4.4 | -1.0 | 5.3 | 0.0 | . | .
CC(=O)C(C)Oc1cc(C)cc2oc(=O)c3c(c12)CCCC3 (stereo not drawn) | 14.9 | 22.2* | 5.0 | 0.1 | -0.5 | 0.2
COc1ccc(OC)c(N2Cc3ccccc3C2=N)c1 | -11.4 | 5.9* | -13.6 | 0.0 | 0.1 | 3.4
NP(=O)(Oc1ccc(Cl)cc1)Oc1ccc(Cl)cc1 | 6.5 | 6.3* | 15.8 | 0.2 | 2.2 | 9.7
NC1=Nc2ccccc2Sc2ccccc21 | -26.9 | 5.3* | -0.8 | -0.1 | -0.1 | 9.0
Cc1ccc(CC(=O)N2CCN(Cc3ccc4c(c3)OCO4)CC2)cc1 | -1.4 | 2.0 | 11.1 | -0.1 | . | .
CC(=O)OCC(=O)[C@H]1CC[C@H]2[C@@H]3CC[C@H]4C[C@H](O)CC[C@]4(C)[C@H]3C(=O)C[C@]12C | . | 6.2* | -4.9 | 0.2 | 0.3 | 6.9
CS(=O)(=O)c1ccc(N2CCNCC2)c(F)c1 | -3.2 | 4.9* | -6.6 | 0.0 | 0.2 | 4.9
COc1ccccc1OCCCn1c(C)c(C=O)c2ccccc21 | -0.2 | 1.8 | -11.4 | -0.3 | . | .
NC(=O)OCCCc1ccccc1 | -9.8 | 1.6 | -3.8 | 0.0 | . | .
COc1ccc(F)cc1C(=O)C1CCCN(Cc2ccc(O)cc2)C1 (stereo not drawn) | -5.0 | -0.7 | 3.9 | 0.0 | . | .
COc1cc([C@@H]2c3cc4c(cc3[C@@H](O)[C@H]3COC(=O)[C@H]23)OCO4)cc(OC)c1O | -9.1 | 3.5 | 10.7 | 0.6 | . | .
